Shiga toxin inh: A qHTS for Small Molecule Inhibitors of Shiga Toxin; inhibition, % at 38.7 µM; Vero cells, Shiga toxin protein synthesis inhibition reporter; 290,000 tested, 9.2% active; in the data active = inhibition mostly above about 28%, no sharp cut-off; inactive = mostly below about 43%; also: 0% is about no effect
CHX counter: Cycloheximide Counterscreen for Small Molecule Inhibitors of Shiga Toxin. cell reporter, cycloheximide protein synthesis inhibition counterscreen. max response, %. 300,000 tested, 12% active; in the data active = max response mostly above about 13%, no sharp cut-off; inactive = mostly below about 14%; also: read at 38.3 µM for the half of the compounds with a filed dose; 0% is about no effect
Pf growth 48h: Primary qHTS for delayed death inhibitors of the malarial parasite plastid, 48 hour incubation | Potency, µM (doses to about 28.7 µM), for inactives: top-dose activity change, negative = inhibition, usual class: inhibitors | 310,000 tested, 5.9% active | P. falciparum luciferase growth in erythrocytes, 48 h; also: potency is read from the fitted curve at half-maximal effect; % is scaled to controls: 0 for no effect and ±100 for the full control effect
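Cell-based growth assay: transgenic P. falciparum expressing firefly luciferase, cultured in red cells within RPMI 1640 containing 0.5% w/v Albumax, 24 mM bicarbonate and gentamycin. A drop in luciferase activity indicates inhibition.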
SARS PLpro yeast: qHTS of Yeast-based Assay for SARS-CoV PLP | S. cerevisiae expressing SARS-CoV PLpro, growth rescue | Potency, µM (top dose mostly 32.9 µM), inactives show at the highest dose activity, positive = growth rescue, most hits filed as activators | 330,000 tested, 0.19% active; calls by dose curve; also: potency is read from the fitted curve at half-maximal effect; 0% is about no effect; nearly all actives have a fitted effect of over 55% in size
Pf growth 96h: Primary qHTS for delayed death inhibitors of the malarial parasite plastid, 96 hour incubation; P. falciparum luciferase reporter growth, 96 h; Potency, µM (top dose mostly 28.7 µM), without a hit: at the top dose activity change, negative = inhibition, most hits filed as inhibitors; 320,000 tested, 6.9% active; AID 504834, 2011; also: potency is read from the fitted curve at half-maximal effect; % is scaled to controls: 0 for no effect and ±100 for the full control effect
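P. falciparum expressing integrated firefly luciferase, in erythrocytes at 2% hematocrit, 0.05% parasitemia, incubated with compounds 96 h at 37 C, 5% CO2. Growth inhibition read as loss of luminescence; two-generation exposure targets delayed-death apicoplast inhibitors.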
NS1 function inh: qHTS Assay for Inhibitors of Influenza NS1 Protein Function | Potency, µM (titrated, usually from 46.1 µM), inactives show at the highest dose activity, positive = more growth | 270,000 tested, 0.4% active | AID 2326, 2010; calls by dose curve; also: potency is read from the fitted curve at half-maximal effect; actives are rising curves; nearly all actives have a fitted effect of over 50% in size
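Recovery from NS1-induced slow growth read by OD600 in budding yeast switched to galactose assay medium (pH 6.0, -URA) at 1:100 dilution. Compound 23 nl per well; the matching strain lacking NS1 serves as control.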
The depositor's hits bear a star. Rows were chosen to be rich in hits. Some 21% of all compounds tested hit in one or more screens of this group. Unless noted, calls follow the shape of the dose curve; as a rule, active = well fitted inhibition curve with a large enough effect; inconclusive = small, poorly fitted or top-dose-only effect, or another doubt; inactive = no such curve, though single readings can be large or run the other way.

How did O=S(=O)(Nc1ccc2c(c1)oc1ccccc12)N1CCCC1 do in these assays?
Shiga toxin inh: 22; CHX counter: 20*; Pf growth 48h: 108%; SARS PLpro yeast: -10%; Pf growth 96h: 49%; NS1 function inh: -65%

Results for COc1ccc(-c2csc(CCn3nc(C)cc3C)n2)cc1OC ?
Shiga toxin inh: -3; CHX counter: 15; Pf growth 48h: -18%; SARS PLpro yeast: -7%; Pf growth 96h: 0%; NS1 function inh: 3%

What do the screens show for `Cc1ccc(NC2=C(NCCO)C(=O)c3ccccc3C2=O)cc1`?
Shiga toxin inh: 87*; CHX counter: 32*; Pf growth 48h: 5.9µM*; SARS PLpro yeast: -3%; Pf growth 96h: 67%; NS1 function inh: -13%

What do the screens show for `Cc1cc(=O)oc2cc(NC(=O)c3c(Cl)cnn3C)ccc12`?
Shiga toxin inh: 22; CHX counter: 6; Pf growth 48h: 29%; SARS PLpro yeast: 1%; Pf growth 96h: 68%; NS1 function inh: -3%

Results for Cc1ccc(/C=C/C(=O)Nc2nn[nH]n2)o1 ?
Shiga toxin inh: -8; CHX counter: -3; Pf growth 48h: 13%; SARS PLpro yeast: -15%; Pf growth 96h: inconclusive; NS1 function inh: 7%

Results for Cc1ccccc1CN1CCNC1=O ?
Shiga toxin inh: 15; CHX counter: 4; Pf growth 48h: 9.3µM*; SARS PLpro yeast: 3%; Pf growth 96h: 25%; NS1 function inh: inconclusive

How did CC(C)OCCCN1CN(S(=O)(=O)c2cccs2)c2nc3ccccc3nc21 do in these assays?
Shiga toxin inh: 44; CHX counter: 14*; Pf growth 48h: -12%; SARS PLpro yeast: -2%; Pf growth 96h: 6%; NS1 function inh: -5%

How did c1ccc(N2CC3CCc4ccccc4C3=N2)cc1 (stereo not given) do in these assays?
Shiga toxin inh: 64*; CHX counter: 39*; Pf growth 48h: 148%; SARS PLpro yeast: 0%; Pf growth 96h: 147%; NS1 function inh: 1%

Results for CCCCOc1ccc(C(=O)N2CCN(CC(=O)Nc3ccc(C)cc3)CC2)cc1OC ?
Shiga toxin inh: 2; CHX counter: 10; Pf growth 48h: inconclusive; SARS PLpro yeast: 10%; Pf growth 96h: inconclusive; NS1 function inh: -4%

Results for Nn1c(SCc2nc3ccccc3[nH]2)nnc1-c1ccccc1 ?
Shiga toxin inh: 14; CHX counter: 4; Pf growth 48h: 42%; SARS PLpro yeast: 3%; Pf growth 96h: 4%; NS1 function inh: 1%

How did CCOC(=O)c1cnc2c(c(C)nn2C)c1Oc1ccc(Cl)cc1 do in these assays?
Shiga toxin inh: -10; CHX counter: 2; Pf growth 48h: inconclusive; SARS PLpro yeast: -31%; Pf growth 96h: 1.5µM*; NS1 function inh: -34%

What do the screens show for `Cc1nnc(NC(=O)c2ccccc2F)s1`?
Shiga toxin inh: 36*; CHX counter: 17*; Pf growth 48h: 59%; SARS PLpro yeast: -4%; Pf growth 96h: -10%; NS1 function inh: -9%

How did Cc1ccn2cc(CSc3ccccc3N)nc2c1 do in these assays?
Shiga toxin inh: 105*; CHX counter: 46*; Pf growth 48h: 173%; SARS PLpro yeast: -1%; Pf growth 96h: 109%; NS1 function inh: 1%

What do the screens show for `Cc1ccc(Cn2cnc3ccccc32)cc1C`?
Shiga toxin inh: -8; CHX counter: 9; Pf growth 48h: -21%; SARS PLpro yeast: 26%; Pf growth 96h: inconclusive; NS1 function inh: -25%

Results for CCOc1nc(C)cc(C)c1S(=O)(=O)c1cccc(Cl)c1 ?
Shiga toxin inh: 2; CHX counter: 3; Pf growth 48h: inconclusive; SARS PLpro yeast: -6%; Pf growth 96h: 0%; NS1 function inh: -12%

How did Cc1cc(C)cc(NC(=O)c2ccc(S(=O)(=O)C(F)F)cc2)c1 do in these assays?
Shiga toxin inh: 21; CHX counter: 8; Pf growth 48h: 34%; SARS PLpro yeast: -19%; Pf growth 96h: 34%; NS1 function inh: -11%

How did O=C(O)c1cccc(NN=C2c3ccccc3-c3ccccc32)c1 do in these assays?
Shiga toxin inh: 84*; CHX counter: 42*; Pf growth 48h: 23%; SARS PLpro yeast: -31%; Pf growth 96h: 10%

What do the screens show for `O=C(CN1CCC(n2nnc3cc(F)ccc32)CC1)N1CCc2ccccc2C1`?
Shiga toxin inh: -7; CHX counter: -4; Pf growth 48h: 8.3µM*; SARS PLpro yeast: -1%; Pf growth 96h: 5%; NS1 function inh: -10%

How did CCC1=C(OC(=O)N(CC)CC)N2C(=O)OC(=NCCc3c[nH]c4ccccc34)[C@]2(Cc2ccccc2)[C@H]2C1=CC[C@H]1C(=O)N(c3ccccc3)C(=O)[C@H]12 do in these assays?
Shiga toxin inh: -9; CHX counter: -5; Pf growth 48h: 13µM*; SARS PLpro yeast: 1%; Pf growth 96h: inconclusive; NS1 function inh: 9%

What do the screens show for `COc1ccc(/C=N\NC(=O)c2ccc(-c3ccccc3)cc2)cc1COC(C)=O`?
Shiga toxin inh: -13; CHX counter: -2; Pf growth 48h: -16%; SARS PLpro yeast: 6%; Pf growth 96h: inconclusive; NS1 function inh: 21%

What do the screens show for `CCOc1ccc(N(CC(=O)Nc2cccc(Cl)c2)S(=O)(=O)c2c(C)noc2C)cc1`?
Shiga toxin inh: -4; CHX counter: -2; SARS PLpro yeast: -14%; Pf growth 96h: 26%; NS1 function inh: -181%

How did C/C(=N/NC(=O)c1cccs1)c1ccc(N2CCOCC2)cc1 do in these assays?
Shiga toxin inh: 70*; CHX counter: 51*; Pf growth 48h: 59%; SARS PLpro yeast: 3%; Pf growth 96h: 17%; NS1 function inh: -9%

Results for COc1cc(/C=C2/C(=O)NC(=O)N(c3ccc(C)cc3)C2=O)cc(OC)c1OC ?
Shiga toxin inh: 67*; CHX counter: 27*; Pf growth 48h: 2%; SARS PLpro yeast: 2%; Pf growth 96h: 3%; NS1 function inh: 4%

How did Cc1cc(C(=O)OCC(=O)NCc2cccs2)ccc1[N+](=O)[O-] do in these assays?
SARS PLpro yeast: 4%

How did COc1cc2c(C#N)c(N3CCc4ccccc4C3)nc(N)c2c(N)n1 do in these assays?
Shiga toxin inh: 20; CHX counter: 13; Pf growth 48h: 8.3µM*; SARS PLpro yeast: -6%; Pf growth 96h: inconclusive; NS1 function inh: -49%

Results for Cn1nnnc1SCc1ccc(C(=O)Nc2ccccc2F)cc1 ?
Shiga toxin inh: 45*; CHX counter: 32*; Pf growth 48h: 56%; SARS PLpro yeast: 2%; Pf growth 96h: -23%; NS1 function inh: -1%

Results for c1cnc2ccc(C(c3nnnn3C3CCCC3)N3CCN(c4nc5ccccc5s4)CC3)cc2c1 (stereo not given) ?
Shiga toxin inh: 13; CHX counter: 29; Pf growth 48h: 5.2µM*; SARS PLpro yeast: 3%; Pf growth 96h: 1%; NS1 function inh: inconclusive

Screens (PubChem)
